Assay outcomes deposited in PubChem BioAssay by National Center for Advancing Translational Sciences (NCATS).
Compounds with a hit are over-represented: about 2.9% of the library has one in this group of screens.
DRD3 agonist = agonists of human D3 dopamine receptor. D3R DiscoveRx beta-arrestin cells, luminescence, 90 min. max activation, %. hit rate 0.58% among 410,000. AID 652048; in the data active = max activation above about 30%; note: 0% is about no effect
Target sequence (P35462 whole entry, looked up): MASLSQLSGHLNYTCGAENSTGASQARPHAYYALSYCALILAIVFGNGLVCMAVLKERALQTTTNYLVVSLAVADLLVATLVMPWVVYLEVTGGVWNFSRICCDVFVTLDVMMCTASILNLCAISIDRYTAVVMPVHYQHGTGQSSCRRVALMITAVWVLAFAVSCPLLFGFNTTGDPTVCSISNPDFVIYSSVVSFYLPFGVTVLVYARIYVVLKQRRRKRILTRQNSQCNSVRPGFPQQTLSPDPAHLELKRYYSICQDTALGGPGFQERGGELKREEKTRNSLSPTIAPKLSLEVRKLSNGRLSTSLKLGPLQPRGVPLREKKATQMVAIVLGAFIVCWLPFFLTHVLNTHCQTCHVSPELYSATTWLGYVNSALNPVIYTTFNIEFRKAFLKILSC
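Cells at 1500/well, incubated overnight, then treated with pinned compounds (dopamine as control) for 90 min at 37 degrees C. DiscoveRx reagent added for 30 - 60 minutes at room temperature; luminescence read.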
TRPML1 agonist = human mucolipin-1 channel agonism; Q9GZU1; TRPML1-expressing cells, Ca2+ dye fluorescence, FDSS; activation, % (concentration not given with the values); hit rate 0.12% among 410,000; AID 624414; in the data active = activation above about 50%; inconclusive = mostly about 30% to 49%; note: 0% is about no effect
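Calcium fluorescence on an FDSS kinetic reader gave the read-out. Tet-induced TRPML1-DL cells were plated overnight, dye-loaded (Ca8 with quencher, 45-90 min, room temperature, dark), then read 110 s after compound addition, and again 110 s after 4uM final 54-4 (EC80).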
DRD3 antagonist = blocks the human D3 dopamine receptor; P35462; D3R cells, DiscoveRx beta-arrestin luminescence, antagonist mode; stronger effect = lower value; max response, negative = inhibition, %; hit rate 2.5% among 360,000; in the data active = max response below about -50%; inconclusive = no clear call, values can overlap the other calls; note: % is set by controls: 0 for no effect and ±100 for the full control effect
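Cells plated overnight at 1500 cells/well, then exposed to library compounds with dopamine controls for 90 minutes at 37 degrees C. DiscoveRx reagent added for 30–60 minutes at room temperature; luminescence read, quantitative HTS format.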
TRPML1 blocker = blocks the human TRPML1 channel; hit rate 0.02% among 390,000; Q9GZU1; AID 624415; activity change, negative = inhibition, % (test concentration not listed); TRPML1-inducible cells, Ca2+ dye fluorescence, FDSS; stronger effect = lower value; inhibition of EC80 agonist-evoked calcium signal; in the data active = activity change below about -50%; inconclusive = between about -30% and that limit;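 note: stimulus is agonist 54-4 at its EC80 concentration; % is set by controls: 0 for no effect and ±100 for the full control effect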
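TRPML1-DL cells, Tet-induced overnight (~16 h, 37 °C) at 1,500 cells/well, were loaded with Ca8 no-wash dye plus quencher for 45-90 min at room temperature. Compounds were pinned during FDSS kinetic reading; agonist 54-4 at EC80 (4 uM final) then added.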
* hit, by the source's call; ? = inconclusive; / = not tested or not shown.

SMILES	DRD3 agonist	TRPML1 agonist	DRD3 antagonist	TRPML1 blocker
Cc1cc(OC(C)C(=O)N(Cc2ccco2)Cc2ccco2)cc(C)c1Cl (configuration not stated)	10	5	/	48
Cc1cccc(/C=C(\C#N)c2nc3ccccc3c(=O)[nH]2)c1	34*	1	/	11
COc1ccc(Br)cc1C1NC(c2ccc3c(c2)OCO3)=CC(c2cc(Cl)ccc2O)N1 (configuration not stated)	/	1	/	-22
OC(CC#CCN1CCCC1)(c1ccccc1)c1ccccc1	-23	0	-4	2
Cc1ccc(N2C(=O)C(F)(F)C2c2ccccc2)cc1 (configuration not stated)	0	63*	-22	-20
Cc1cccc2[nH]cc(/C=C3/C=Nc4ccccc43)c12	/	10	/	/
C(=C\c1ccccc1)/C=N/Nc1nc(N2CCCCC2)nc(N2CCCCC2)n1	2	3	10	23
Cc1cc(NC(=O)C2CCCC2)n(-c2nc3ccccc3[nH]2)n1	34*	0	?	1
C=CCc1ccc(OCCN2CCc3ccccc3C2)c(OC)c1	-16	0	-75*	-2
COc1cccc(=O)c2c(C)n(-c3cc(C)cc(C)c3)c(C)c12	6	1	-65*	-7
Cc1ccc(OCC(=O)NNC(=O)C2CCN(c3ncnc4sc(C)c(C)c34)CC2)cc1	37*	3	20	-4
CCCCNc1c(-c2cccc(SC(C)CC)c2)nc2ccc(Cl)cn12 (configuration not stated)	3	-1	62	-12
COC(=O)c1cc(CN2CCN(c3ccccc3)CC2)ccc1O	5	-1	-56*	37
COc1ccc(C(=O)Oc2c(CN3CCOCC3)cc(Cl)c3cccnc23)cc1	-14	0	-4	-4
Brc1cc2[nH]cnc2c2ccccc12	46*	0	19	7
CCC(Sc1nc2nccnc2c(=O)n1Cc1ccc(OC)cc1)C(=O)NC1CCCCC1 (configuration not stated)	-15	0	/	10
CC#CCC(C)[C@H](O)/C=C/[C@@H]1[C@H]2C/C(=C/CCCC(=O)O)C[C@H]2C[C@H]1O (some centres not stated)	-22	/	/	/
CCn1c(C(=O)N2CCCC(C(=O)NCCCOC)C2)cc2sccc21 (configuration not stated)	-11	-1	/	6
Cc1ncoc1C(=O)N1CCCC(C(=O)Nc2cccc(-c3ccc(F)cc3)c2)C1 (configuration not stated)	-17	53*	-2	-8
COc1ccccc1N1CCN(CC(O)COc2cccc3ccccc23)CC1 (configuration not stated)	-74	-1	-99*	10
O=c1c2cccnc2[nH]c(=S)n1CCCN1CCN(c2ccccc2F)CC1	7	1	-55*	-13
CC(OC(=O)c1ccccc1OCC(=O)Nc1ccc(Br)cc1)C(=O)NC1CCCC1 (configuration not stated)	/	0	/	/
CCN(CCCNC(=O)c1ccc(Sc2ccc(Cl)cc2)c(NC(C)=O)c1)c1cccc(C)c1	-5	0	/	-4
CCOc1ccc(CNC(=O)c2cc3c(=O)n(Cc4cccs4)ccc3nc2C)cc1	-7	0	/	-6
c1ccc([C@H]2CN3C(=N2)Sc2ccccc23)cc1	-14	-1	-52*	-7
SMILES	DRD3 agonist	TRPML1 agonist	DRD3 antagonist	TRPML1 blocker
COc1c(Br)cc(Br)cc1C(=O)O	37*	0	-13	-7
CN1CC2(Cc3cc([N+](=O)[O-])ccc31)C(=O)OC(C)(C)OC2=O	/	1	/	/
C=CCN1C(=O)c2cccc3c(N4CCCCC4)ccc(c23)C1=O	8	55*	3	2
CC1(C)SC(=S)N(/N=C/c2ccc(O)cc2)C1N(O)C(=O)Nc1ccc([N+](=O)[O-])cc1 (configuration not stated)	-22	-1	-23	-11
O=C(c1noc2c1CCCCC2)N1CCN(c2cccc(C(F)(F)F)c2)CC1	52*	3	/	-1
O=[N+]([O-])c1c(NCCCO)cc(Sc2nc3ccccc3s2)c2nonc12	-67	2	-90*	9
Cc1ccc(S(=O)(=O)Nc2cccc(C(=O)NC3CCN(Cc4ccccc4)CC3)c2)cc1F	-29	2	-23	7
COc1ccc(CNC(=O)C(c2ccc(C)o2)N(Cc2cccs2)C(=O)Cc2cccs2)cc1 (configuration not stated)	3	2	-57*	6
CC(Sc1nnc2ccccn12)C(=O)Nc1ncc(Cl)cc1Cl (configuration not stated)	-5	0	-50*	-5
O=[N+]([O-])/C=C/c1cn(Cc2ccc(Cl)cc2)c2ccccc12	-4	2	-53*	18
COC(=O)C(C)Sc1ccc2nnc(-c3ccc(F)cc3)n2n1 (configuration not stated)	-20	0	-21	16
O=C(O)c1ccc2c(c1Nc1ccccc1)C(=O)c1ccccc1C2=O	-14	1	-56*	38
Cc1cc(C)cc(-n2cnc3cc(C(=O)NC4CCCCCC4)ccc32)c1	-9	3	/	49
CCOC(=O)c1ccc(NC(=O)CN2CCN(C(=O)c3ccco3)CC2)cc1	36*	0	15	-8
CCc1nn(CC(=O)Nc2ccc(NC(C)=O)cc2)c(=O)c2cc3sccc3n12	-7	0	/	-8
O=C(Nc1ccccc1)C1=C[C@@H](c2csc3ccccc23)C[C@@H](OCc2ccc(CO)cc2)O1	-32	0	-51*	0
CCOC(=O)Cn1c(=O)oc2cc(S(=O)(=O)N3CCN(c4ccccc4OC)CC3)ccc21	-4	0	/	27
Cc1n[nH]c(C)c1N1C(=O)c2cccc3c(N4CCCCCC4)ccc(c23)C1=O	6	61*	41	-8
CCS(=O)(=O)N1CCN(C(C)CCc2ccccc2)CC1 (configuration not stated)	14	1	-51*	11
COc1cccc(CN(C)C(c2ccccc2)c2ccccc2)c1OC	-18	1	-51*	2
Cc1cccc(OCC(=O)Nc2ccc(O)c(-c3nc4ccccc4o3)c2)c1	/	0	/	/
